Drawing on PubChem BioAssay (NCATS), this text covers outcome, max response and Potency for 13 compounds.

Common to all, as to test: Cytotoxic Profiling of Annotated Libraries Using Quantitative High-Throughput Screening (AID 1296008); further: nearly all actives have a fitted effect of over 60% in size
What all share (conditions): Five cell lines viability, CellTiter-Glo ATP luminescence, 48-72 h; max response: stronger effect = lower value
(In general: In ATP-based viability assays light output follows the ATP content of the culture.)

In one test the test system is CRL-7250. In short, it runs like this: (§1)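 Cytotoxicity was measured as CellTiter-Glo ATP luminescence, read after 10 min at room temperature. Compound treatment of the cells lasted 48 or 72 hr at 37 degrees Celsius in a qHTS format.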
The next test has as its system HEK293. The method in brief: as §1
The test system of another test is HaCat. The method in brief: as §1
The next test concerns KB-3-1. In short, it runs like this:
as §1

For another test, the system named is NIH3T3. The method in brief:
as §1

Inconclusive results are not listed. Values without a mark were called inactive. Activity calls are given as the source filed them. The call rests on the fitted dose curve; in most records, active means well fitted inhibition curve with a large enough effect; inconclusive means small, poorly fitted or top-dose-only effect; inactive means flat fitted curve, though single readings scatter.
On the % scale 0 is the no-effect control and ±100 the full control effect; potency means the concentration at half of the fitted maximal effect.

Regarding `OC[C@H]1O[C@@H](Oc2ccccc2)[C@H](O)[C@@H](O)[C@@H]1O`, the compound was classed as inactive with CRL-7250 and with KB-3-1. Further, the max response with HEK293 is 0.0932%; with HaCat, 3.54%; with NIH3T3, -2.04%.
Turning to `CC(=O)OC1C(O)C2C(C)C3=CC(=O)OC3(O)CC2C2(C)CCCC(C)(CO)C12` (stereo not given), the compound was called inactive in the test with CRL-7250 and in the test on KB-3-1. The max response in the test on HEK293 was -10%; in the test with HaCat it was 3.69%; in the test on NIH3T3 it was 0.673%.
Consider `C[C@H]1O[C@@H](O[C@H]2CC[C@@]3(C)C(CC[C@]4(C)C3CC=C3C5CC(C)(C)CC[C@]5(C(=O)O)CC[C@]34C(=O)O)C2(C)C)[C@H](O)[C@@H](O)[C@@H]1O` (stereo not given in full), for which the compound was classed as inactive in the test with CRL-7250. Moreover, the max response is -5.54% in the test on HEK293, -21.6% in the test with HaCat, 4.81% with KB-3-1 and 3.7% with NIH3T3.
As for `CC/C=C\[C@H](O)[C@H](O)C1=C(C)C(=O)[C@]2(O1)C(=O)N[C@@](OC)(C(=O)c1ccccc1)[C@@H]2O`, the max response is -16% in the test on CRL-7250; -0.3% in the test with HEK293; -9.21% with HaCat; 7.92% in the test on KB-3-1; 1.26% in the test with NIH3T3.
Turning to `COc1c2c(c(C)c3c1C(=O)OC3)O[C@@]1(C)CC(O)C(C(C)(C)O)[C@](C)(CCC(=O)O)[C@H]1C2` (stereo not given in full), the call in the test with CRL-7250 and in the test with KB-3-1 was inactive. For the same compound, the max response with HEK293 was 4.24%; with HaCat, 2%; in the test on NIH3T3 it was -2.21%.
On to `CC/C=C/CC1=C(CCCCC(CCC(=O)O)OC(C)=O)CCC1=O` (stereo not given), for which the max response is -18.8% with CRL-7250; -16.2% in the test with HEK293; -33.4% in the test on HaCat; -6.15% with KB-3-1; -0.117% with NIH3T3.
In the case of `COc1cc([C@H]2c3cc(O)c(OC)cc3C[C@@H](CO[C@@H]3O[C@H](CO)[C@@H](O)[C@H](O)[C@H]3O)[C@@H]2CO)ccc1O`, the max response in the test with CRL-7250 is -6.95%; in the test on HEK293, -2.47%; in the test with HaCat it was -4.19%; in the test with NIH3T3, -0.225%. Further, the compound was called inactive in the test with KB-3-1.
`C=C(C)C1CCC2(C(=O)O)CCC3(C(=O)O)C(CCC4C5(C)CCC(O)C(C)(C(=O)O)C5CCC43C)C12` (stereo not given): in the test on CRL-7250, the outcome was inactive. The max response with HEK293 is 3.45%; in the test with HaCat, 3.2%; with KB-3-1, -7.04%; in the test with NIH3T3, 1.18%.
As to `C=C[C@]1(C)C=C2CCC3C(C)(CCC[C@@]3(C)C(=O)O)C2CC1` (stereo not given in full), the compound was called inactive in the test with CRL-7250. In addition, the max response in the test on HEK293 is 0.507%; with HaCat, -0.617%; with KB-3-1 it was 8.11%; with NIH3T3 it was -2.38%.
With `C=C1[C@H](OC(C)=O)[C@H]2[C@@H](OC(C)=O)[C@](C)(OC(C)=O)C[C@]2(OC(C)=O)C(=O)[C@H](C)/C=C/C(C)(C)C(=O)[C@H](OC(=O)C(C)C)[C@H]1OC(C)=O`, the max response is 0.468% with CRL-7250, 1.22% in the test with HEK293, -2.43% in the test with HaCat and 2.17% in the test with NIH3T3. Further, the compound was classed as inactive with KB-3-1.
`CN1CCN(C(=O)c2ccc3cc(CCNc4ncnc5ccc(C#N)cc45)ccc3c2)CC1`: the Potency is 4.61 µM (active) in the test on CRL-7250 and 2.91 µM (active) in the test with HEK293. Further, the compound was classed as inactive with HaCat. For the same compound, the results for the max response in the test with KB-3-1 and in the test with NIH3T3 were -26.4% and -2.38%, respectively.
In the case of `C=C[C@H]1C(O[C@@H]2O[C@H](CO)[C@@H](O)[C@H](O)[C@H]2O)OC=C2C(=O)N3CCc4c([nH]c5ccccc45)[C@H]3C[C@H]21` (stereo not given in full), the result with CRL-7250 was inactive. Further, the max response was -11.2% in the test with HEK293, 2.83% with HaCat, 3.99% in the test on KB-3-1 and 2.76% in the test with NIH3T3.
Take `C=C1CCC[C@]2(C)CC[C@@H](C(=C)C(=O)O)[C@H](O)[C@@H]12`: the max response in the test on CRL-7250 was -0.497%; in the test on HEK293 it was -1.48%; in the test on KB-3-1, 1.72%; with NIH3T3, -0.289%. Further, the result in the test with HaCat was inactive.
